Shown are actives, neighbours in structure and some others; about 2.5% of the full set was active somewhere.
Rce1 inh: yeast Rce1p protease inhibitors, primary screen, biochemical, fluorescence, cell-free homogeneous. yeast membranes, quenched prenylated peptide cleavage fluorescence. calls only. 290,000 compounds, 0.27% hits;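 active means fall in fluorescence gain of 50% or more versus controls, with final raw signal at or below 3038400; inconclusive means same 50% fall but final raw signal above 3038400; inactive means fall in fluorescence gain under 50%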
Target sequence (Q03530 whole entry, looked up): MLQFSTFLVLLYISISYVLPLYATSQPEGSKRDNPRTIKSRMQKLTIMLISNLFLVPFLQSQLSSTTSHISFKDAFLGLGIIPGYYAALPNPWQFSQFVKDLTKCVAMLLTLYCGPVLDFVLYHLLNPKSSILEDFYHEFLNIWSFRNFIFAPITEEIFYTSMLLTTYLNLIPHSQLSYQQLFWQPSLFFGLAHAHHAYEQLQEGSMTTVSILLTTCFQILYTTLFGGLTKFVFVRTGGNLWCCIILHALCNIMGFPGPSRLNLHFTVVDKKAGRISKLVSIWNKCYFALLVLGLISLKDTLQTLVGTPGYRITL
UBC13 inh: UBC13 polyubiquitin chain formation inhibitors, primary screen, biochemical, TR-FRET, uHTS. Ubiquitin-conjugating enzyme E2 N (Homo sapiens), P61088. inhibition, % at 20 µM. 330,000 compounds, 0.47% hits. AID 485273, 2010; in the data active means inhibition above about 45%, passing the limit was not always enough; inconclusive means no clear call, values can overlap the other calls
Target sequence (P61088 whole entry, looked up): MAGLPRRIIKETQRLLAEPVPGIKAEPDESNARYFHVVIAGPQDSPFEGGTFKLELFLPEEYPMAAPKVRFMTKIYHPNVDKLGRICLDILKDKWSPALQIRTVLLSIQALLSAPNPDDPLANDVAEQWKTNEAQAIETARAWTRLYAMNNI
MEKK2wt PB1 HTS: modulators of MEK5 binding to wildtype MEKK2, primary screen, biochemical, multiplex bead flow cytometry, Alexa488-MEK5; AID 1531, 2009; Alexa488-MEK5 binding to MEKK2 WT; actives lie on both sides; Mitogen-activated protein kinase kinase kinase 2 (Homo sapiens), Q9Y2U5; binding response (% of control), % at 10 µM; 290,000 compounds, 1.1% hits; in the data active means binding response below about 67% or above about 130%; inconclusive means no clear call, values can overlap the other calls; inactive means in between
MEKK3 PB1 HTS: modulators of MEKK3-MEK5 PB1 binding, primary screen, biochemical, wildtype MEKK3, multiplex bead flow cytometry, Alexa488-MEK5; Mitogen-activated protein kinase kinase kinase 3 (Homo sapiens), Q99759; bead-based flow cytometry, Alexa488-MEK5 binding to MEKK3; actives lie on both sides; 0 = blocked by unlabeled MEK5, 100 = vehicle; binding response (% of control), % at 10 µM; 290,000 compounds, 1.4% hits; AID 1529, 2009;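 active means binding response more than 3 SD above or below the average of its plate-row segment, actives on both sides; inconclusive means wells at one plate position flagged as instrument error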;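 further: Alexa488 bead fluorescence after subtracting the streptavidin-only scavenger bead signal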
MEKK2mut PB1 HTS: MEK5 binding signal on mutant MEKK2 PB1, primary screen, biochemical, multiplex bead flow cytometry, Alexa488-MEK5. Alexa488-MEK5 binding to MEKK2 mutant. percent response, % at 10 µM. 290,000 compounds, 0.35% hits. AID 1530, 2009; in the data active means percent response above about 24%, passing the limit was not always enough
Hits are given with their value; i = inactive; ? = inconclusive; nt = no result given; + = active, no number; [ ] = dose if it differs, or a comment.

SMILES	Rce1 inh	UBC13 inh	MEKK2wt PB1 HTS	MEKK3 PB1 HTS	MEKK2mut PB1 HTS
Cc1csc2nc(=O)c3ccccc3n12	+	nt	i	i	i
CC1CCCCN1S(=O)(=O)c1ccc(C(=O)N(CCCN(C)C)c2nc3ccc(Br)cc3s2)cc1 (configuration not stated)	i	52	258	i	76
Cc1nnc(N2CCC(C(=O)N3CCCCC3)CC2)c2nn(-c3ccc(Cl)cc3)c(C)c12	i	i	i	i	i
COc1cc(/C=N/NC(=O)c2ccccc2)ccc1O	i	i	i	i	i
CCc1ccc(C(=O)NCc2ccc(Cl)cc2Cl)cc1	i	i	i	i	i
CCOC(=O)C1=C(C)N(CCCC(=O)O)C(=O)NC1c1ccccc1OC(=O)c1cccs1 (configuration not stated)	+	i	i	i	i
COc1ccc(-n2nc(C(=O)NCC(=O)N3CCC(C)CC3)c3ccccc3c2=O)cc1	+	i	i	i	i
Nc1c(C(=O)Nc2cccc(C(=O)O)c2)sc2nc3c(cc12)CCCC3	+	i	i	i	i
CCCCCCSc1cc(-c2nc3cc(C)ccn3c2NCCCC)ccc1OC	+	i	nt	nt	nt
O=C(/C=C1\NC2(CCCC2)Cc2ccccc21)C(=O)N/N=C/c1ccccc1O	i	i	i	174.0	i
CCc1nc2ccccc2n1CC(=O)OCC(=O)N(CC(C)C)c1c(N)n(Cc2ccccc2)c(=O)[nH]c1=O	i	i	nt	nt	nt
COc1ccc(NC(=O)CC2C(=O)N(c3ccc(Cl)cc3)C(=S)N2CCc2ccncc2)cc1 (configuration not stated)	i	i	i	i	i
O=C1Nc2ccc(Br)cc2C1(O)c1ccccc1 (configuration not stated)	i	i	i	i	i
CC(C)C(=O)Nc1c2c(nn1-c1ccc(F)cc1)CSC2	i	i	i	i	i
CCCCOc1ccc(Cc2c(COCC)[nH]c(=S)[nH]c2=O)cc1	+	?	i	i	i
Cc1ccccc1Nc1nc(-c2sc(NC(=O)c3ccccc3)nc2C)cs1	i	93	i	i	i
Cc1oc(-c2cc(F)ccc2F)nc1CN1CCN(C)C(=O)[C@@H]1C	i	i	22.0	i	i
O=C(CCCN1C(=O)/C(=C/c2ccc(F)cc2)SC1=S)NC1CCS(=O)(=O)C1 (configuration not stated)	i	i	i	i	i
CCc1nc(NCC(C)C)c(C#N)c2c1COC(C)(C)C2	i	i	i	i	i
Cc1c(N=C2N=C(NC(=O)Nc3ccc(Cl)cc3)c3ccccc32)c(=O)n(-c2ccccc2)n1C	i	i	i	i	i
O=C(O)c1cc(-c2ccc(N3CCOCC3)cc2)nn1-c1ccc(F)cc1F	+	i	i	i	i
Cc1nn(C(C)C(=O)NCCCN2CCCCCC2)c(=O)c2cc3sccc3n12 (configuration not stated)	i	i	144.0	i	i
CCn1nc(C)c(NC(=O)CC23CC4CC(CC(C4)C2)C3)c1C	i	i	i	i	i
CSc1nnc(CCCCCCCCc2nnc(SC)o2)o1	i	i	i	i	i
CC(C)c1ccc(OCC(O)CNC(C)c2ccccc2)cc1 (configuration not stated)	i	i	i	i	i
SMILES	Rce1 inh	UBC13 inh	MEKK2wt PB1 HTS	MEKK3 PB1 HTS	MEKK2mut PB1 HTS
COc1ccc(OC)c(C2C(C(=O)c3ccco3)=C(O)C(=O)N2CC2CCCO2)c1 (configuration not stated)	nt	i	i	i	i
C/C(=N\NC(=S)Nc1ccccc1C)c1ccc(O)cc1	i	50	i	i	i
Cc1ccc(SC[C@H](CC(C)C)N2CCN(CCc3ccccc3)CCC2=O)cc1	i	i	i	i	i
COc1ccc(Cl)cc1NC(=O)COC(=O)CCNS(=O)(=O)c1cccs1	nt	i	nt	nt	nt
O=C(CSc1c[nH]c2ccccc12)N1CCCc2ccccc21	i	i	i	i	i
CCOc1cc(S(=O)(=O)NCc2ccccc2)c(OCC)cc1-n1cnnn1	i	i	i	i	i
COc1cccc2[nH]c(C(=O)NC(C)c3ccccc3)cc12 (configuration not stated)	+	i	i	i	i
CCc1ccc(CN(Cc2cccnc2)C(=O)/C=C/c2ccc(OC)cc2)cc1	i	i	138	i	32
Cc1nn(C)cc1NC(=O)CC12CC3CC(CC(C3)C1)C2	i	i	i	141	i
CCCCCCn1ccc(=N)cc1	i	i	i	i	i
Cc1cc(C)n2nc(CC(=O)NNC(=O)c3ccc(N(C)C)cc3)nc2n1	+	i	i	i	i
CCN(CC)C1CCN(Cc2cn[nH]c2-c2ccc(OC)c(F)c2)C1 (configuration not stated)	i	i	i	i	i
CCn1c2ccccc2c2cc(NC(=O)CN3CCCC3)ccc21	i	i	139	i	i
Cc1cc(N2CCN(C)CC2)nc2ccc(NC(=S)NCCN3CCc4ccccc4C3)cc12	i	i	158.0	i	i
O=C(CN1C(=O)c2cccc([N+](=O)[O-])c2C1=O)OCC(=O)N1CCCCC1	i	i	nt	nt	nt
COc1ccc(CCNCc2ccc(OCc3ccccc3)cc2)cc1	i	i	136.0	i	i
COc1cc(-c2cc(-c3ccc(O)cc3)nc(N)c2C#N)ccc1O	+	i	i	i	i
Cc1cc(NC(=O)c2oc3ccccc3c2C)ccc1-n1cnnn1	+	i	i	i	i
COC(=O)Nc1nnc(-c2ccncc2)s1	+	i	i	i	i
Cc1onc(-c2c(F)cccc2Cl)c1C(=O)N1CCCCC1	i	i	i	i	i
C[C@@H](C(=O)N1CCN(C(=O)OC(C)(C)C)CC1)n1cc(-c2cn([C@@H](C)C(=O)N3CCN(C(=O)OC(C)(C)C)CC3)nn2)nn1	i	i	4.0	i	i
NC(=O)COC(=O)CNC(=O)c1sc2ccccc2c1Cl	i	i	i	i	i

Bioassay records deposited in PubChem BioAssay by several laboratories.
